In PubChem BioAssay (EPA / NIEHS) one finds outcome and AC50 data, which are given here for four compounds.

The source made the active and inactive calls. How the source made its calls: active means hit-call score of the fitted dose curve at least 0.9, where 1 is the maximum; inactive means score below 0.9.

Test [1] is described as follows: ATG_CRE_CIS: Attagene CIS-FACTORIAL HepG2 Assay for human cAMP Responsive Element (CRE) binding protein 3 (AID 2282926). Particulars: HepG2 CRE cis-reporter, Attagene multiplexed mRNA; actives raise or lower the signal. A digest of the protocol:
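Readout: fluorescently labelled reporter transcripts resolved by capillary electrophoresis after RT-PCR, taken 24 h post-dosing in transfected HepG2. Endogenous transcription factor activity drives each cis-element reporter; gain or loss of signal fitted relative to DMSO control.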

Test [2] addresses CCAAT/enhancer-binding protein beta (Homo sapiens) (UniProt P17676). Kind of test: ATG_C_EBP_CIS: Attagene CIS-FACTORIAL HepG2 Assay for human CCAAT/Enhancer Binding Protein (C/EBP) beta (AID 2282927). Particulars: HepG2 Attagene cis-factorial transcription factor reporter; actives raise or lower the signal. A digest of the protocol:
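Endogenous transcription factor activity in human liver HepG2 cells is inferred from induction of a CEBPB-linked reporter mRNA. Exposure lasts 24 h; activity is fitted in both directions relative to DMSO.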

Test [3] in a line: ATG_CMV_CIS: Attagene CIS-FACTORIAL HepG2 Assay for human CMV (Internal Marker) (AID 2282928).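 Further: endpoint acts as a background internal control marker rather than a target.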 Particulars: HepG2 CMV promoter reporter, transcription factor profiling; actives raise or lower the signal. In short, it runs like this:
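Readout: fluorescent reporter cDNA fragments separated by capillary electrophoresis after RT-PCR and HpaI cut. Cells: HepG2 carrying transfected cis-promoter reporter constructs, dosed 24 h. Endpoint serves as background internal-marker control, fit bidirectionally versus DMSO.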

A short description of test [4]: ATG_DR4_LXR_CIS: Attagene CIS-FACTORIAL HepG2 Assay for human Liver X Receptor (LXR), DR4 submotif (AID 2282929). Particulars: HepG2 Attagene DR4 cis-reporter, mRNA transcription; actives raise or lower the signal. A digest of the protocol:
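Measures endogenous transcription factor activity via a DR4-driven reporter transcript in human HepG2 cells. Compounds incubated 24 h; mRNA quantified by RT-PCR and capillary electrophoresis, analysed as gain or loss of signal versus DMSO.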

Test [5] addresses Aryl hydrocarbon receptor (Homo sapiens) (UniProt P35869). Kind of test: ATG_Ahr_CIS: Attagene CIS-FACTORIAL HepG2 Assay for human Aryl Hydrocarbon Receptor (Ahr) (AID 2282930). Particulars: HepG2 AhR cis-factorial reporter transcription; actives raise or lower the signal. A digest of the protocol:
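Transient MRTU transfection of HepG2 → 24 h compound exposure → total RNA, oligo(dT) RT → PCR, 6-FAM extension, HpaI cut → CE fluorescence. DMSO = baseline; bidirectional curve fit.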

The nature of test [6]: ATG_AP_1_CIS: Attagene CIS-FACTORIAL HepG2 Assay for human Activator Protein 1 (AP-1) (AID 2282931). Particulars: HepG2 Attagene cis-factorial AP-1 reporter mRNA; actives raise or lower the signal. A digest of the protocol: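 Bidirectional concentration-response fitting against DMSO controls. Underlying signal: reporter mRNA from cis-promoter constructs in transiently transfected HepG2, measured after 24 h by RT-PCR and capillary electrophoresis.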

Test [7] can be described thus: ATG_AP_2_CIS: Attagene CIS-FACTORIAL HepG2 Assay for human Activator Protein 2 (AP-2) (AID 2282932). Particulars: HepG2 AP-2 cis-reporter, Attagene transcription factor profiling; actives raise or lower the signal. In short, it runs like this:
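Endogenous transcription factor activity is reported through transfected multiplex reporter constructs in HepG2, after 24 h of compound exposure. Transcripts were quantified by RT-PCR and capillary electrophoresis of fluorescent fragments. Bidirectional fit against DMSO.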

Test [8] in a line: ATG_BRE_CIS: Attagene CIS-FACTORIAL HepG2 Assay for human Bone Morphogenetic Protein (BMP) Response Element (BRE) (AID 2282933). Particulars: HepG2 BMP response element reporter, Attagene transcription factor profiling; actives raise or lower the signal. A digest of the protocol:
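HepG2 cells transiently transfected with multiplexed cis-element reporter units were dosed with chemical for 24 h. Reporter mRNA was measured by RT-PCR with fluorescent labelling, HpaI digestion and capillary electrophoresis; bidirectional fitting relative to DMSO.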

In test [9] the target is Retinoic acid receptor alpha (Homo sapiens) (UniProt P10276). Kind of test: ATG_DR5_RAR_CIS: Attagene CIS-FACTORIAL HepG2 Assay for human Retinoic Acid Receptor Alpha (RARE), DR5 submotif (AID 2282934). Particulars: HepG2 Attagene cis-factorial RARE DR5 reporter, mRNA; actives raise or lower the signal. A digest of the protocol: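 Transient MRTU transfection of HepG2; 24 h compound treatment; TriZol RNA, oligo(dT) RT, PCR, FAM labelling, capillary electrophoresis. Bidirectional fit vs DMSO. Endogenous TF activity at DR5 RARE.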
Sequence of Retinoic acid receptor alpha (Homo sapiens) (P10276 whole entry, looked up): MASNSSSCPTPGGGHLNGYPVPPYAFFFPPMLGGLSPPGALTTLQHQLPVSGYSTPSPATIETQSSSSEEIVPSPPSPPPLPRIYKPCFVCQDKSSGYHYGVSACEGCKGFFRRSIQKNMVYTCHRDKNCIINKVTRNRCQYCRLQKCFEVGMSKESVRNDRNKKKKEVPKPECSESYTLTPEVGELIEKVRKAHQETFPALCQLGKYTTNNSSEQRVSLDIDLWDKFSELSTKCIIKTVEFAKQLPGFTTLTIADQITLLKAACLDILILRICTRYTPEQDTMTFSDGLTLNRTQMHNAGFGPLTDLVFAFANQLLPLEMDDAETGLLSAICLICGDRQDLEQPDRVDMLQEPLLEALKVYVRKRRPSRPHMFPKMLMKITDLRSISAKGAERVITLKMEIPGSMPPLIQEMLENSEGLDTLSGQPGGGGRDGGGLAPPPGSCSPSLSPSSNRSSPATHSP

Test [10] has as its target Transcription factor E2F1 (Homo sapiens) (UniProt Q01094). Kind of test: ATG_E2F_CIS: Attagene CIS-FACTORIAL HepG2 Assay for human E2F Transcription Factor 1 (AID 2282935). Particulars: HepG2 Attagene cis-reporter, E2F reporter RNA transcripts; actives raise or lower the signal. In short, it runs like this:
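Gain or loss of reporter transcript, fitted against DMSO, reflects E2F1-driven transcription. Transiently transfected HepG2 dosed 24 h before RNA isolation. Quantified by fluorescent RT-PCR products separated by capillary electrophoresis.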

A short description of test [11]: ATG_E_Box_CIS: Attagene CIS-FACTORIAL HepG2 Assay for human Enhancer Box (E-box) (AID 2282936). Particulars: HepG2 E-box cis-reporter transcription, actives raise or lower the signal. In short, it runs like this: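 E-box-driven reporter transcripts measured in transiently transfected HepG2 after 24 h exposure: RNA reverse-transcribed, PCR-amplified, fluorescently labelled, digested and resolved by capillary electrophoresis. Gain or loss relative to DMSO.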

Test [12] in a line: ATG_M_61_CIS: Attagene CIS-FACTORIAL HepG2 Assay for M61 Transcription Factor (Internal Marker) (AID 2282937). Particulars: HepG2 Attagene CIS-FACTORIAL M61 internal marker reporter; actives raise or lower the signal. In short, it runs like this: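 Fluorescence from labelled cDNA fragments, separated by capillary electrophoresis, quantifies reporter induction. HepG2 cells bearing transiently transfected cis-promoter MRTUs were incubated with test chemical for 24 h; DMSO defined baseline for gain/loss fitting.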

The nature of test [13]: ATG_EGR_CIS: Attagene CIS-FACTORIAL HepG2 Assay for human Early Growth Response 1 (EGR1) (AID 2282938). Particulars: HepG2 Attagene CIS-FACTORIAL EGR reporter mRNA; actives raise or lower the signal. A digest of the protocol: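 Cell-based multiplex transcription assay: HepG2 carrying transfected cis-element reporter units, 24 h chemical treatment. Fluorescence from capillary electrophoresis of RT-PCR products gives mRNA levels; fitting is bidirectional relative to DMSO.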

Test [14] in a line: ATG_Ets_CIS: Attagene CIS-FACTORIAL HepG2 Assay for human Erythroblast Transformation Specific (ETS) (AID 2282941). Particulars: HepG2 ETS cis-reporter transcription, actives raise or lower the signal. A digest of the protocol:
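RT-PCR/capillary electrophoresis fluorescence read-out of reporter mRNA; HepG2 transient multi-reporter transfection; 24 h compound exposure; gain or loss of signal fitted bidirectionally relative to DMSO.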

A short description of test [15]: ATG_FoxO_CIS: Attagene CIS-FACTORIAL HepG2 Assay for human Forkhead box O (FoxO) (AID 2282943). Particulars: HepG2 Attagene cis-reporter, FoxO element, mRNA; actives raise or lower the signal. A digest of the protocol:
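HepG2, transient MRTU transfection (cis element, endogenous TFs). Dose 24 h. TriZol RNA → oligo(dT) RT → PCR → 6-FAM primer extension → HpaI cut → CE. Gain/loss vs DMSO.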

Test [16] can be described thus: ATG_GATA_CIS: Attagene CIS-FACTORIAL HepG2 Assay for human GATA Binding Protein (AID 2282944). Particulars: HepG2 GATA cis-element reporter, Attagene multiplex mRNA; actives raise or lower the signal. A digest of the protocol:
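HepG2 cells transiently transfected with multiplexed cis-element reporter units reflecting endogenous transcription factor activity; reporter mRNA measured after 24 h dosing by RT-PCR, 6-FAM labeling, HpaI digestion and capillary electrophoresis. Bidirectional fitting versus DMSO baseline.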

Test [17] in a line: ATG_GLI_CIS: Attagene CIS-FACTORIAL HepG2 Assay for human Zinc Finger Protein GLI1 (AID 2282945). Particulars: HepG2, Attagene cis-factorial reporter mRNA, GLI element; actives raise or lower the signal. A digest of the protocol:
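Bidirectional curve fits relative to DMSO, using reporter mRNA levels from RT-PCR plus capillary electrophoresis. Cells were HepG2 transiently carrying cis-regulated reporter constructs, harvested 24 h after dosing.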

Test [18] has as its target Bile acid receptor (Homo sapiens) (UniProt Q96RI1). Kind of test: ATG_IR1_CIS: Attagene CIS-FACTORIAL HepG2 Assay for human Nuclear Receptor Subfamily 1 Group H Member 4 (NR1H4), IR1 submotif (AID 2282946). Particulars: IR1 reporter transcription, actives raise or lower the signal. A digest of the protocol: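 HepG2 cells transiently transfected with multiplexed cis-element reporter units read endogenous transcription factor activity. After 24 h compound exposure, reporter mRNA was quantified by RT-PCR, fluorescent labelling, HpaI digestion and capillary electrophoresis; bidirectional fitting versus DMSO baseline.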

Test [19] can be described thus: ATG_M_19_CIS: Attagene CIS-FACTORIAL HepG2 Assay for M19 Transcription Factor (Internal Marker) (AID 2282939). Particulars: HepG2 Attagene CIS-FACTORIAL M19 internal marker reporter; actives raise or lower the signal. In short, it runs like this:
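HepG2 cells transiently transfected with cis-regulated multiple reporter transcription units were dosed for 24 h; reporter mRNA was quantified by RT-PCR, 6-FAM primer-extension labelling, HpaI digestion and capillary electrophoresis, with bidirectional fitting against DMSO baseline.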

The target in test [20] is Hepatocyte nuclear factor 3-beta (Homo sapiens) (UniProt Q9Y261). Kind of test: ATG_FoxA2_CIS: Attagene CIS-FACTORIAL HepG2 Assay for human Forkhead box A2 (FOXA2) (AID 2282942). Particulars: HepG2 cis-reporter transcription factor activity, 24 h; actives raise or lower the signal. In short, it runs like this:
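In transiently transfected human HepG2 cells, promoter-driven reporter mRNA levels after 24 h chemical exposure are determined via RT-PCR with capillary electrophoresis. DMSO serves as baseline for bidirectional fitting.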

Sequence of Aryl hydrocarbon receptor (Homo sapiens) (P35869 whole entry, looked up): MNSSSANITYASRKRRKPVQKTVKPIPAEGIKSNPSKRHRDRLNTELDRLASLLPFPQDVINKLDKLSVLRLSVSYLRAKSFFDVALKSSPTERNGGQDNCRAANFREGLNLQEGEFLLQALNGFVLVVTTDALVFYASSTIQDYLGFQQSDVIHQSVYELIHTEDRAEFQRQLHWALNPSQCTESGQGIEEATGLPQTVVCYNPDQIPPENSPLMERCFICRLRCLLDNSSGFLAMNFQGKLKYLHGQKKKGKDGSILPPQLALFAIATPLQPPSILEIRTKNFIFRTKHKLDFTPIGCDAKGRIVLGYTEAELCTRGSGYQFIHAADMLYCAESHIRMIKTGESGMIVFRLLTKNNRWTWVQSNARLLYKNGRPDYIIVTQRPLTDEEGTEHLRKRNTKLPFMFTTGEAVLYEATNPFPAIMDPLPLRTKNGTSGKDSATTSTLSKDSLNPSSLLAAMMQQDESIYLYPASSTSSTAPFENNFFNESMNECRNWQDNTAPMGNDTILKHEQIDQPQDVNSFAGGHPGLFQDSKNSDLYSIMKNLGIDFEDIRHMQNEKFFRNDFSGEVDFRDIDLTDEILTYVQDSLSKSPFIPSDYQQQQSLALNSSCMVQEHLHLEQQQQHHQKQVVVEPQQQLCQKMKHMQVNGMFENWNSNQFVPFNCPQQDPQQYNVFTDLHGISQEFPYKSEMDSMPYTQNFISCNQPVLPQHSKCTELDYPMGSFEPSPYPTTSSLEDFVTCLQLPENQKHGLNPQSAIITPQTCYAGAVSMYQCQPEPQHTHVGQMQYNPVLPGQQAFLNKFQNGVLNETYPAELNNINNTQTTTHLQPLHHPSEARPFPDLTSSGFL
Sequence of CCAAT/enhancer-binding protein beta (Homo sapiens) (P17676 whole entry, looked up): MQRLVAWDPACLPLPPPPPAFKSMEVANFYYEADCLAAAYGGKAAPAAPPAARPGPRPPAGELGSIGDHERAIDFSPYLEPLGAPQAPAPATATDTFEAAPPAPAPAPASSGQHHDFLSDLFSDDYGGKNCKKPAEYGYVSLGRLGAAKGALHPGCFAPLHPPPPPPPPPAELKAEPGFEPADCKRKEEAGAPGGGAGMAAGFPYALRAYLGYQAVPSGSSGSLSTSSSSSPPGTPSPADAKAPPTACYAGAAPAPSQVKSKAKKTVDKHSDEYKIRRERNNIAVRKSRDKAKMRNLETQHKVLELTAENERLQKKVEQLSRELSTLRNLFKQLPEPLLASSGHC
Sequence of Transcription factor E2F1 (Homo sapiens) (Q01094 whole entry, looked up): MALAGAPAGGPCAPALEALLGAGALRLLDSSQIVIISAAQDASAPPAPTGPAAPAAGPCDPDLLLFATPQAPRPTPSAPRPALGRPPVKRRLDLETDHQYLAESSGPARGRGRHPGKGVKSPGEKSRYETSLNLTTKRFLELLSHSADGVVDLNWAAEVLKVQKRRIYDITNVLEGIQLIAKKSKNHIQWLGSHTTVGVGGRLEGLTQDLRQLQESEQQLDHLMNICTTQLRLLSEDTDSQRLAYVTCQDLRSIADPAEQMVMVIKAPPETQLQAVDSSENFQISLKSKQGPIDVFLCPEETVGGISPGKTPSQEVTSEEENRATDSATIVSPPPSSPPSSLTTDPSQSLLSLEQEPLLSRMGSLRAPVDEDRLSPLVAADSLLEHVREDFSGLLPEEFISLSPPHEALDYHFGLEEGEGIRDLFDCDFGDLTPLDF
Sequence of Bile acid receptor (Homo sapiens) (Q96RI1 whole entry, looked up): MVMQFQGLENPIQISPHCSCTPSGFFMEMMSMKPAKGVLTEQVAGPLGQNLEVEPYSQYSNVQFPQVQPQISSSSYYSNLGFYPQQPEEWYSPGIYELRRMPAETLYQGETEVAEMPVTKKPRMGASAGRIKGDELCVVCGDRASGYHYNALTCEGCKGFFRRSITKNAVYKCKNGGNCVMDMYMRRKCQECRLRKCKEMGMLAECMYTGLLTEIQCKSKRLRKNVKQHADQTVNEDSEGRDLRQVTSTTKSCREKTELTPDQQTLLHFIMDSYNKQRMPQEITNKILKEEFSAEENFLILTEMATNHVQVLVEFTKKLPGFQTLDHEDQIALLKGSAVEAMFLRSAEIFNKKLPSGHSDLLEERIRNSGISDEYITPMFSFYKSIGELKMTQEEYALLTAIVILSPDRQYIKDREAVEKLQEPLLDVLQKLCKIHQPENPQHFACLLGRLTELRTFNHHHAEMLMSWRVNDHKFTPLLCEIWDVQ
Sequence of Hepatocyte nuclear factor 3-beta (Homo sapiens) (Q9Y261 whole entry, looked up): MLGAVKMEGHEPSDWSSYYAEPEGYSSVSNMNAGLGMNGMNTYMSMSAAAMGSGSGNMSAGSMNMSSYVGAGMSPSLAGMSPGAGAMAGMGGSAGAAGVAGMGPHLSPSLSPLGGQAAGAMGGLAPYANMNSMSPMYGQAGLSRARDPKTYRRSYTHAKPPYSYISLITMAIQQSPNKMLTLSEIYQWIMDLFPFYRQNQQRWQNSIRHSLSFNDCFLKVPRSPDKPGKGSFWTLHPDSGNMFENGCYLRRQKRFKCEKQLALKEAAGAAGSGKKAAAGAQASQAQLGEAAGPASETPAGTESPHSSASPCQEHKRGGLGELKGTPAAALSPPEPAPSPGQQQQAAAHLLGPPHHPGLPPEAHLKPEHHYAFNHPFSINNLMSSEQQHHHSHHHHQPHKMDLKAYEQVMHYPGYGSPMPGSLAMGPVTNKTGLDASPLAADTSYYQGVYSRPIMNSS

In the case of `COC(C)(C)CC(C)=O`, the call in test [1], in test [2], in [3], in test [4], in test [5] and in test [6] was inactive. Also, the compound was called inactive in test [7], in [8], in test [9], in test [10], in test [11] and in test [12]. In addition, the call in [13], in test [14], in test [15], in [16], in [17] and in test [18] was inactive.
Consider `OCc1ccc(Cl)cc1Cl`, for which the outcome in test [1], in test [2], in test [3], in [4], in test [5] and in [6] was inactive. In addition, the compound was classed as inactive in test [7], in test [8], in [9], in [10], in test [11] and in [12]. The call in test [13], in [19], in [20], in test [15], in [16] and in [17] was inactive. For the same compound, in [18], the outcome was inactive.
Consider `COc1ccc(N=Nc2cc(C)c(N=Nc3ccc(S(=O)(=O)O)cc3)cc2OC)cc1`, for which the concentration at half-maximal activity (AC50) was 19.8 µM (active) in test [1]; 42.9 µM (active) in test [2]; 74.3 µM (active) in test [4]; 4.25 µM (active) in test [5]; 100 µM (active) in test [11]; 166 µM (active) in [14]. In [16], the half-maximal activity concentration (AC50) was 100 µM (active). Moreover, the outcome in test [3], in [6], in [7], in [8], in [9] and in test [10] was inactive. The compound was classed as inactive in test [12], in [13], in [19], in test [15] and in test [17].
For `CCC1(C)NC(=O)NC1=O` (centres undefined), the call in test [1], in test [2], in test [3], in test [4], in test [5] and in test [6] was inactive. For the same compound, the result in test [7], in test [8], in test [9], in [10], in test [11] and in test [12] was inactive. Besides, the compound was classed as inactive in [13], in test [19], in [14], in test [20], in test [16] and in test [17]. Besides, the compound was classed as inactive in test [18].

As usually defined, the AC50 is the concentration giving half of the maximal activity seen.
